Test results published in the supplement of paper PMC10849652.
Of roughly 8,800 targets only a part is listed; those with a hit were picked by preference. About 0.5% of all pairs of compound and target were hits. Unmarked numbers belong to inactive results.

compound: CC1=C(C(CC(=O)N1)C2=CC=C(C=C2)C(F)(F)F)C(=O)NC3=C(C=C4C(=C3)C=NN4)F; test: log2 fold change, soluble protein after heating vs DMSO (PISA); higher = thermal stabilisation; K562 lysate, 10 uM; active = over 0.2 and 3.5 SD of the protein, either way, in both replicates (recomputed)
How it was run: (§1)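 A 30 min treatment with 10 μM compound was applied to crude K562 extract at 1 mg/mL protein in PBS pH 7.4 with 1 mM MgCl2. Heating for 3 min spanned 48°C-58°C, after which aliquots were pooled, adjusted to 0.5% NP-40 at 4°C and spun at 21,000xg for 90 min. TMTpro 16plex LC-MS/MS of the supernatant, with channel sums equalised, gave values recorded as log-two fold change in thermal stability against solvent controls, from duplicates.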

Sequence of UniProt Q96N67 (Q96N67 whole entry, looked up): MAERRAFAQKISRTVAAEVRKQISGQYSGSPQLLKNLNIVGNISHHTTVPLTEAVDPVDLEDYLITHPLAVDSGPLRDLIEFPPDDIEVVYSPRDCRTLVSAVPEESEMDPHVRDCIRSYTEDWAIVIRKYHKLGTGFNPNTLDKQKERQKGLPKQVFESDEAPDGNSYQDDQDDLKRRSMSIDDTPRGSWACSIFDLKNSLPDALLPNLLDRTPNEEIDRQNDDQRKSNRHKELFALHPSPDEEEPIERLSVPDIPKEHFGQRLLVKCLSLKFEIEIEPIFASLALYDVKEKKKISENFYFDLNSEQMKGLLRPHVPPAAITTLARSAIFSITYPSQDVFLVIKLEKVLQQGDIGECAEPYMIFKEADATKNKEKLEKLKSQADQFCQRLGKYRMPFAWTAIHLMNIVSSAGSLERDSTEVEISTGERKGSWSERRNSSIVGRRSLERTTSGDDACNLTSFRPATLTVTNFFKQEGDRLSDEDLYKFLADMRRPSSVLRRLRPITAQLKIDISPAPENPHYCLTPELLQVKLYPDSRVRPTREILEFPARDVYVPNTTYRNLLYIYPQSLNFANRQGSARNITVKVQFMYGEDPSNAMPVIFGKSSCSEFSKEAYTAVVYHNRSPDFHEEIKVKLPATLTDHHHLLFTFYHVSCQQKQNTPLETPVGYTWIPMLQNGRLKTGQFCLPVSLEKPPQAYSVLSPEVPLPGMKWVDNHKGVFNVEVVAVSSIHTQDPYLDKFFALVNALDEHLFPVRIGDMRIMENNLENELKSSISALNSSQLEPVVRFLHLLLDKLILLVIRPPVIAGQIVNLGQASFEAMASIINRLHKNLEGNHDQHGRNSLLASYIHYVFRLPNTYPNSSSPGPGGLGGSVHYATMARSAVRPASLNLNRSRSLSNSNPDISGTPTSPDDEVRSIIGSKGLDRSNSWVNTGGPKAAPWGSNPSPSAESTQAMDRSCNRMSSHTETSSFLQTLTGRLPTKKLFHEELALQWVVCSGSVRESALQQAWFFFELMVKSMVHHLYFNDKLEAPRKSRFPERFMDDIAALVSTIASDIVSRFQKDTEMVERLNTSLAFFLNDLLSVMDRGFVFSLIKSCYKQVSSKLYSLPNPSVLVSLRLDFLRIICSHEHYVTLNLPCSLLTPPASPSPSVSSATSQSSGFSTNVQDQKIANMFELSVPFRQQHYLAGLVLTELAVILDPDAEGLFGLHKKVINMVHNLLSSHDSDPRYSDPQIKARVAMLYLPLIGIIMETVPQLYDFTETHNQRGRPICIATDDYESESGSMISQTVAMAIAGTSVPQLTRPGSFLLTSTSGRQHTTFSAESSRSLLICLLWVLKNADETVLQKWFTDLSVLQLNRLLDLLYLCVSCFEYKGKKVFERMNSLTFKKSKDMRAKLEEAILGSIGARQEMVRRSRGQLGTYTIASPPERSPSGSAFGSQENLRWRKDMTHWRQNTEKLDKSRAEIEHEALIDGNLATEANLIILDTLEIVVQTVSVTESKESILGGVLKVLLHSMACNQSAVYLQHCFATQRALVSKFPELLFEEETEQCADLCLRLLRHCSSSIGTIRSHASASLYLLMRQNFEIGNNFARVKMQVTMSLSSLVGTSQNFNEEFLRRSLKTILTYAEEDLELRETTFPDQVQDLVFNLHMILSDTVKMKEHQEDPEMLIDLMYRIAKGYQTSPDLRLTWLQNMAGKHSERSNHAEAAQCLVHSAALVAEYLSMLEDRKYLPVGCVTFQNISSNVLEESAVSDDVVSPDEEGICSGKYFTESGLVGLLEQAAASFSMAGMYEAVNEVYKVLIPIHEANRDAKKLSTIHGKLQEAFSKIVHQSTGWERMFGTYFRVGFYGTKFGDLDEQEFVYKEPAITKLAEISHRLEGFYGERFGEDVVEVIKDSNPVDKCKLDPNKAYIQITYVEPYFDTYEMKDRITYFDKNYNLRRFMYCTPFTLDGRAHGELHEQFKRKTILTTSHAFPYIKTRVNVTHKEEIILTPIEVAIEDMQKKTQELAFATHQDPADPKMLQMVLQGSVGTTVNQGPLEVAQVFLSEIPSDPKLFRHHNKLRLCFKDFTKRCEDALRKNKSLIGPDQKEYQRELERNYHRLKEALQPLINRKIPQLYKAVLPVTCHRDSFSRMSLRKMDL
Sequence of UniProt P33240 (P33240 whole entry, looked up): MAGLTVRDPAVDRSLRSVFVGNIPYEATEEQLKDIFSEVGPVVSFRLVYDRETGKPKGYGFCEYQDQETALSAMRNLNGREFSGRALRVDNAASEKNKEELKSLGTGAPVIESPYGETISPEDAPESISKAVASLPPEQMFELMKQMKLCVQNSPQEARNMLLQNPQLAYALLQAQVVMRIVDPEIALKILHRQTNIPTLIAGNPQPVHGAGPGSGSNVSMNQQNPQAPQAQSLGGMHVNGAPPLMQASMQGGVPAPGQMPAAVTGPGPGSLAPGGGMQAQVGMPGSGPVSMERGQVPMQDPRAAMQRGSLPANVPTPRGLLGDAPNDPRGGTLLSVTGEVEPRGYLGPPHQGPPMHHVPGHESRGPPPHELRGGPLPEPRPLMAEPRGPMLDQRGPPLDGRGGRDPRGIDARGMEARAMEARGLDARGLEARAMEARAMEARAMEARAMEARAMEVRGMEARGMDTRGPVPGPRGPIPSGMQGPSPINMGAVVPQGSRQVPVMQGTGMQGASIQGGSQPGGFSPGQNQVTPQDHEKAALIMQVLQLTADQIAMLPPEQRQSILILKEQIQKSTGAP
Sequence of UniProt Q8WYQ5 (Q8WYQ5 whole entry, looked up): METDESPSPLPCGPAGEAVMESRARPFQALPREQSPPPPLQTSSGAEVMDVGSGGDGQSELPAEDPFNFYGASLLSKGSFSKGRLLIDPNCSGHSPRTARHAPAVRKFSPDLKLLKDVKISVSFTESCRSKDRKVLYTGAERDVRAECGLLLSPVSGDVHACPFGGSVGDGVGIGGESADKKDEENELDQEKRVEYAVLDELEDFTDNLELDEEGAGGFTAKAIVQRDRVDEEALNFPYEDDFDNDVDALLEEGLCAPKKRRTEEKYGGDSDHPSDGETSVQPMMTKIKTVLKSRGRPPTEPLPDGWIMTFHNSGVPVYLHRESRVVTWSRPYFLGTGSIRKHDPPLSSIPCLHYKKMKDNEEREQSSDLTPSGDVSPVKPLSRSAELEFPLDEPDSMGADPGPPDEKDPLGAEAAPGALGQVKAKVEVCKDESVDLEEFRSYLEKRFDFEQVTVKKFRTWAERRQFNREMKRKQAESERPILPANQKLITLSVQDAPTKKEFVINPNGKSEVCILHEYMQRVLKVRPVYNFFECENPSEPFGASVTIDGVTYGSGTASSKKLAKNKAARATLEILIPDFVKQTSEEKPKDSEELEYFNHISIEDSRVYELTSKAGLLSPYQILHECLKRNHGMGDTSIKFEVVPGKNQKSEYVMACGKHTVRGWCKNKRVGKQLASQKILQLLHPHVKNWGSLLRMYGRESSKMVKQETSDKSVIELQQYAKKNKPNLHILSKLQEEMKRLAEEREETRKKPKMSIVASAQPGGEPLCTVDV
Sequence of UniProt Q8IY22 (Q8IY22 whole entry, looked up): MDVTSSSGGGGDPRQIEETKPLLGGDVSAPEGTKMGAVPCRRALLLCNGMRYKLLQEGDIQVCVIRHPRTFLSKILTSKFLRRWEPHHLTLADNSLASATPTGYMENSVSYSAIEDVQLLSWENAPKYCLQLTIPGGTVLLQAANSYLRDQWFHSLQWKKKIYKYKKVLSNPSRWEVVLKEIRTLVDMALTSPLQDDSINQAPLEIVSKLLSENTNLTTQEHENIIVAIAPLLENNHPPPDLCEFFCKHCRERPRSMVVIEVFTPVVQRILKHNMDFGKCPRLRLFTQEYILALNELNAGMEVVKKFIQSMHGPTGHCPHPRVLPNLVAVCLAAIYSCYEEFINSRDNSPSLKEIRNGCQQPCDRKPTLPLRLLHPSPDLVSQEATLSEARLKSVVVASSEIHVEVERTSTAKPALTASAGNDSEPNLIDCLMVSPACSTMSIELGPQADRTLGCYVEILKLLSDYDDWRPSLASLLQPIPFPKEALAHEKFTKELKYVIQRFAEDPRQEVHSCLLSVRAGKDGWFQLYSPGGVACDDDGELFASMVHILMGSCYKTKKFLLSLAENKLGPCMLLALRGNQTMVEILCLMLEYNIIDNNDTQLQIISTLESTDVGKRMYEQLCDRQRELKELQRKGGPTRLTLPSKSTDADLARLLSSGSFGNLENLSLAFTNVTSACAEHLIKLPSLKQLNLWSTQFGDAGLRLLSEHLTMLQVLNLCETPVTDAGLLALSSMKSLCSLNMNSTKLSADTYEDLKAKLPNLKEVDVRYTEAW
Sequence of UniProt P61024 (P61024 whole entry, looked up): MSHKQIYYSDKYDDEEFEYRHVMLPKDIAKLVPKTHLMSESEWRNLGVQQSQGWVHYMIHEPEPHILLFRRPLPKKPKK
Sequence of UniProt Q99766 (Q99766 whole entry, looked up): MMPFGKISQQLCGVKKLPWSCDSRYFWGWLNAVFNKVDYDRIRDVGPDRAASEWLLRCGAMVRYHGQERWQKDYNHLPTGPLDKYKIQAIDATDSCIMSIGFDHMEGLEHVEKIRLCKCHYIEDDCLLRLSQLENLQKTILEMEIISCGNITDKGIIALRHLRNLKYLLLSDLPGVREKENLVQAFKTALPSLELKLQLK
Sequence of UniProt Q6UWP2 (Q6UWP2 whole entry, looked up): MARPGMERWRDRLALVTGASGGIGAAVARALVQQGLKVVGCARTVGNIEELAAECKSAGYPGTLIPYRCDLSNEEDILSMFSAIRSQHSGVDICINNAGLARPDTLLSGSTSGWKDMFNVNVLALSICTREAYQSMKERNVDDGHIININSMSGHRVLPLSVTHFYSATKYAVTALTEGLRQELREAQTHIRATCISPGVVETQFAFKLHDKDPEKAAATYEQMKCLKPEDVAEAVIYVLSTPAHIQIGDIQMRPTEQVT
Sequence of UniProt P04080 (P04080 whole entry, looked up): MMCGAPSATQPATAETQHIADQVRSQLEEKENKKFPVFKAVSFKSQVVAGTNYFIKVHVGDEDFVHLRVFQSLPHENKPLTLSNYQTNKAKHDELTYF

| Target | log2 fold change |
| --- | --- |
| CKM (UniProt P06732) | -0.001 |
| CMIP (UniProt Q8IY22) | 0.001 |
| COG6 (UniProt Q9Y2V7) | -0.017 |
| DGCR8 (UniProt Q8WYQ5) | 0.02 |
| COPZ1 isoform 4 (UniProt P61923) | -0.054 |
| DENND6A (UniProt Q8IWF6) | 0.002 |
| CKAP5 (UniProt Q14008) | 0.007 |
| CNOT2 (UniProt Q9NZN8) | -0.01 |
| COL6A5 (UniProt A8TX70) | 0.063 |
| DCP1A (UniProt Q9NPI6) | 0.013 |
| COG2 (UniProt Q14746) | 0.023 |
| DEF6 (UniProt Q9H4E7) | 0.028 |
| CSDE1 isoform 4 (UniProt O75534) | -0.013 |
| CNOT6L (UniProt Q96LI5) | 0.064 |
| DHRS11 (UniProt Q6UWP2) | -0.005 |
| DNAJC1 (UniProt Q96KC8) | 0.019 |
| DOCK7 (UniProt Q96N67) | 0.03 |
| CTNND1 isoform 3 (UniProt O60716) | 0.006 |

| Target | log2 fold change |
| --- | --- |
| CHUK (UniProt O15111) | -0.047 |
| COG5 isoform 2 (UniProt Q9UP83) | -0.005 |
| CSTB (UniProt P04080) | -0.059 |
| CHORDC1 (UniProt Q9UHD1) | -0.009 |
| CSTF2 (UniProt P33240) | -0.033 |
| CIP2A (UniProt Q8TCG1) | 0.009 |
| DOCK8 (UniProt Q8NF50) | -0.005 |
| COQ9 (UniProt O75208) | 0.017 |
| CKS1B (UniProt P61024) | 0.055 |
| CXXC1 isoform 2 (UniProt Q9P0U4) | -0.01 |
| CXorf38 (UniProt Q8TB03) | -0.095 |
| DDX54 isoform 2 (UniProt Q8TDD1) | 0.02 |
| CSNK2A1 (UniProt P68400) | -0.039 |
| DMAC2L (UniProt Q99766) | 0.005 |
| DCP2 (UniProt Q8IU60) | 0.021 |
| CYP51A1 (UniProt Q16850) | -0.017 |
| CMPK2 (UniProt Q5EBM0) | 0.014 |

compound: CC1=C(C2=C(C=C1)C(=O)C3=CC=CC=C3N2CCCN)C; test: as above
How it was run: as §1

| Target | log2 fold change |
| --- | --- |
| CKM (UniProt P06732) | -0.029 |
| CMIP (UniProt Q8IY22) | -0.021 |
| COG6 (UniProt Q9Y2V7) | 0.016 |
| DGCR8 (UniProt Q8WYQ5) | -0.018 |
| COPZ1 isoform 4 (UniProt P61923) | 0.037 |
| DENND6A (UniProt Q8IWF6) | -0.03 |
| CKAP5 (UniProt Q14008) | 0.005 |
| CNOT2 (UniProt Q9NZN8) | 0.03 |
| COL6A5 (UniProt A8TX70) | -0.038 |
| DCP1A (UniProt Q9NPI6) | -0.02 |
| COG2 (UniProt Q14746) | -0.035 |
| DEF6 (UniProt Q9H4E7) | -0.024 |
| CSDE1 isoform 4 (UniProt O75534) | 0.004 |
| CNOT6L (UniProt Q96LI5) | -0.07 |
| DHRS11 (UniProt Q6UWP2) | -0.029 |
| DNAJC1 (UniProt Q96KC8) | 0.019 |
| DOCK7 (UniProt Q96N67) | -0.078 |
| CTNND1 isoform 3 (UniProt O60716) | -0.036 |

| Target | log2 fold change |
| --- | --- |
| CHUK (UniProt O15111) | -0.014 |
| COG5 isoform 2 (UniProt Q9UP83) | 0.04 |
| CSTB (UniProt P04080) | 0.037 |
| CHORDC1 (UniProt Q9UHD1) | 0.001 |
| CSTF2 (UniProt P33240) | -0.02 |
| CIP2A (UniProt Q8TCG1) | 0.003 |
| DOCK8 (UniProt Q8NF50) | 0.022 |
| COQ9 (UniProt O75208) | 0.007 |
| CKS1B (UniProt P61024) | 0 |
| CXXC1 isoform 2 (UniProt Q9P0U4) | 0.082 |
| CXorf38 (UniProt Q8TB03) | 0.016 |
| DDX54 isoform 2 (UniProt Q8TDD1) | -0.054 |
| CSNK2A1 (UniProt P68400) | 0.158 |
| DMAC2L (UniProt Q99766) | -0.018 |
| DCP2 (UniProt Q8IU60) | 0.034 |
| CYP51A1 (UniProt Q16850) | -0.031 |
| CMPK2 (UniProt Q5EBM0) | 0.027 |
